From PubChem
In the library only some 1.1% were active in any assay of this set; here they are far more common.
GalR3 antagonist: blocks the human galanin receptor 3; O60755; HEK293 GalR3-CNG cAMP membrane potential fluorescence; galR3 body fused to GalR1 C-terminus; inhibition, % at 3 µM; hit rate 0.44% among 360,000;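 active means inhibition above the screen-wide average plus 3 SD, cut at about 13% in these data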;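 further: forskolin and galanin both at EC90 stimulate the cells; cAMP rise reported by CNG channel membrane potential dye signal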
SRC1 inh: inhibits human SRC1 coactivator. HEK293 GAL4-SRC1 luciferase reporter, luminescence. inhibition, % at 3.6 µM. hit rate 0.12% among 360,000;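 active means inhibition above the campaign mean plus 3 SD, with each screening campaign given its own cutoff, cut at about 60% in these data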
COUP-TFII inh: inhibitors of human COUP-TFII (NR2F2); P24468; HEK293T NGFI-A luciferase reporter, luminescence; inhibition, % at 8.6 µM; hit rate 0.7% among 370,000;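 active means inhibition above a per-plate cutoff, mean inhibition of test wells between control levels plus 3 SD, cut at about 38% in these data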;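 further: cells cotransfected with COUP-TFII expression vector driving the NGFI-A reporter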
LRH-1 inv ag: suppresses constitutive activity of human LRH-1. O00482. HEK293T StAR-luciferase reporter, LRH-1 transfected, 24 h. inhibition, % at 3.6 µM. hit rate 0.13% among 360,000;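 active means inhibition above the mean inhibition of all tested compounds plus 3 SD, cut at about 73% in these data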
SRC3 inh: inhibits human SRC3 coactivator | Q9Y6Q9 | HEK293 GAL4-SRC3 luciferase reporter, luminescence | inhibition, % at 3.6 µM | hit rate 0.17% among 360,000;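 active means inhibition above a per-campaign cutoff, the mean of all compounds plus 3 SD, cut at about 60% in these data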;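 further: higher means less SRC3-driven luciferase light from the GAL4 reporter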
NCOA2 inhibitor: human SRC2 (NCOA2) inhibition; Q15596; HEK293 GAL4-SRC2 luciferase reporter, luminescence; inhibition, % at 9 µM; hit rate 0.17% among 370,000;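 active means inhibition above the mean inhibition of all tested compounds plus 3 SD, set per campaign, cut at about 52% in these data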
GalR3 conf: GalR3 (human) antagonism, confirmation | hit rate 59% among 1,600 | AID 652245 | shares compounds with GalR3 antagonist | HEK293 GalR3 CNG cAMP biosensor, membrane potential fluorescence; galR3 fused to GalR1 carboxy tail; challenged with forskolin and galanin at EC90 | inhibition, % at 3 µM;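 active means inhibition above the primary screen's cutoff, the mean inhibition of all screened compounds plus 3 SD, cut at about 13% in these data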
HEK-CNG parental: parental cell agonism counter-screen for GalR3 antagonists. shares compounds with GalR3 antagonist. HEK293-CNG parental cells, cAMP membrane potential fluorescence; normalised: DMSO wells 0%, forskolin wells 100%. activation, % at 3 µM. hit rate 10% among 1,600; in the data active means activation above about 1.3%
Gal4-VP16 ctr: inhibits VP16 reporter, flagging COUP-TFII antagonist hits; HEK293 Gal4-VP16 luciferase reporter, luminescence; hit rate 25% among 2,500; inhibition, % at 8.5 µM; shares compounds with COUP-TFII inh; AID 687007; in the data active means inhibition above about 13%
NR2F2 inh conf: confirmation of human COUP-TFII (NR2F2) inhibitors | shares compounds with COUP-TFII inh | HEK293 NGFI-A luciferase reporter, luminescence | inhibition, % at 8.5 µM | hit rate 45% among 2,500 | AID 687008;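 active means mean inhibition over three repeats above a set limit taken from the earlier primary screen, cut at about 38% in these data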
A number is an active result; – = inactive; · = no result shown.

SMILES | GalR3 antagonist | SRC1 inh | COUP-TFII inh | LRH-1 inv ag | SRC3 inh | NCOA2 inhibitor | GalR3 conf | HEK-CNG parental | Gal4-VP16 ctr | NR2F2 inh conf
COc1ccc(-c2cnc3c(NC=O)cc(-c4ccc(F)cc4)cn23)cc1OC | 15 | – | – | – | – | – | 21 | – | · | ·
O=C(C1CCN(c2nc(-c3ccc(Br)cc3)cs2)CC1)N1CCNCC1 | · | · | – | · | · | · | · | · | · | ·
COc1cc2c3c(c1)C(C)=CC(C)(C)N3C(=O)C2=O | 14 | – | – | – | – | – | – | – | · | ·
N#Cc1nc(N2CCCC2)nc(N2CCCC2)n1 | 98 | – | 47 | – | – | – | 112 | – | – | –
NC(=O)c1ccc(N2CCN(S(=O)(=O)c3cccs3)CC2)c([N+](=O)[O-])c1 | 101 | – | 60 | – | – | – | 102 | – | – | 56
COc1ccc(/C=C/C(=O)O)cc1S(=O)(=O)N1CCc2ccccc2C1 | · | – | – | – | – | – | – | – | · | ·
COc1cccc(-c2cc(NC=O)c3ncc(-c4ccc(OC)c(OC)c4)n3c2)c1 | 38 | – | – | – | – | – | 39 | – | · | ·
COc1ccccc1-c1cc(NC=O)c2ncc(-c3ccc(S(C)(=O)=O)cc3)n2c1 | 14 | – | – | – | – | – | 30 | – | · | ·
CCOC(=O)Cc1nc(N2CCN(C(=O)C3CCCO3)CC2)c2c(C)c(C(=O)OCC)sc2n1 (stereo unspecified) | · | · | – | · | · | – | · | · | · | ·
CCOC(=O)c1ccc2c(c1)n(CC)c(/C=C/N(C)c1ccccc1)[n+]2CC | – | – | – | – | – | – | · | · | · | ·
Cc1c(C(=O)NCc2cccc(Cl)c2)sc(=O)n1Cc1ccc(C(=O)N(C)C)cc1 | – | – | – | – | – | – | · | · | · | ·
O=C(NC(Nc1nc2ccc([N+](=O)[O-])cc2s1)(C(F)(F)F)C(F)(F)F)c1cccnc1 | 52 | 69 | 77 | 91 | 78 | – | 85 | – | – | 70
COc1ccc(S(=O)(=O)N/N=C\c2ccc3c(c2)OCO3)c(OC)c1 | 100 | – | 48 | – | – | – | 73 | – | – | –
COC(=O)c1ccc2nc(C3CCCCC3)c(Cc3ccccc3OC)n2c1 | – | · | – | · | · | – | · | · | · | ·
O=C(NC1CCCc2c1cnn2-c1ccccc1F)c1ccccn1 (stereo unspecified) | – | – | – | – | – | – | · | · | · | ·
COC(=O)[C@]1(C)CCC[C@@]2(C)C3CC[C@@]4(C)C[C@]3(CCC21)CC(=O)N4 (stereo partly specified) | – | – | – | – | – | – | · | · | · | ·
O=C(c1ccccc1)N1CCC2CCN(S(=O)(=O)c3ccccc3)CC21 (stereo unspecified) | – | · | – | · | · | – | · | · | · | ·
Cc1ccc(NC(=O)CNc2ccc(Cl)c(Cl)c2)cc1S(=O)(=O)N(C)C | 45 | – | 54 | – | – | – | 90 | – | – | 40
Cc1ccc(/C=C/C(=O)O)cc1S(=O)(=O)N1CCc2ccccc2C1 | 15 | – | – | – | – | – | – | – | · | ·
COc1ccccc1CNC(=O)c1cnn2c(C(F)F)cc(C)nc12 | 22.9 | – | – | – | – | – | 34.5 | – | · | ·
c1csc(CNc2ncnc3sccc23)c1 | 61 | – | 63 | – | – | – | 88 | – | – | 46
O=S1(=O)C=CCN1Cc1cn(Cc2ccccc2)nn1 | · | · | – | · | · | – | · | · | · | ·
COc1cc2c(cc1OC)-c1cc(Nc3cccc(C)c3)nc(=O)n1CC2 | 53 | – | – | – | – | – | 59 | – | · | ·
CCc1ccc(/C=C2\SC(=S)N(CCC(=O)Nc3cc(C)on3)C2=O)cc1 | – | – | – | – | – | – | · | · | · | ·
CCOC(=O)Cc1csc(NC(=O)c2cc(=O)c3ccccc3o2)n1 | 91.8 | – | – | – | – | – | 89.9 | – | · | ·
SMILES | GalR3 antagonist | SRC1 inh | COUP-TFII inh | LRH-1 inv ag | SRC3 inh | NCOA2 inhibitor | GalR3 conf | HEK-CNG parental | Gal4-VP16 ctr | NR2F2 inh conf
Fc1ccc(NC(=S)NNc2ncc(C(F)(F)F)cc2Cl)c(F)c1 | 92 | – | 58 | – | – | – | 97 | – | 20 | –
C=Cc1ccc(Cn2c(C)c(C(=O)NCc3ccc(Cl)c(Cl)c3)sc2=O)cc1 | – | – | – | – | – | – | · | · | · | ·
CCCCCCCC/C=C\CCCCCCCC(=O)NCCO | – | – | – | – | – | – | · | · | · | ·
COC(=O)[C@H](C(C)C)N(CCc1cn(CC2CCCCC2)nn1)S(=O)(=O)c1ccccc1Br | · | · | – | · | · | – | · | · | · | ·
O=C(NC1CCCc2c1cnn2-c1ccccc1F)c1ccncc1 (stereo unspecified) | 32 | – | 63 | – | – | – | 75 | – | 14 | 49
NS(=O)(=O)c1ccc(CCNC(=O)CN2CCC(Cc3ccccc3)CC2)cc1 | 15 | – | 38 | – | – | – | – | – | – | –
C=CCN(CC#CC1=CCCCC1)Cc1ccccc1 | · | · | – | · | · | – | · | · | · | ·
CN(C)CCCNS(=O)(=O)c1ccc(N2CCN(Cc3ccc4c(c3)OCO4)CC2)c([N+](=O)[O-])c1 | 57 | – | 40 | – | – | – | 95 | – | – | –
C/C=C/C(=O)Nc1cccc(C2=NOC3(C2)C[C@@H](C(N)=O)N(C(=O)c2cc([N+](=O)[O-])cc([N+](=O)[O-])c2C)C3)c1 (stereo partly specified) | 13.4 | – | – | – | – | – | – | – | · | ·
Nc1ccc(-c2nc3cc(N)ccc3o2)cc1 | – | – | – | – | – | – | · | · | · | ·
O=C(Nc1ccccc1N1CCCCC1)c1cc(S(=O)(=O)N2CCOCC2)ccc1F | – | – | – | – | – | – | · | · | · | ·
CCOc1ccccc1Nc1cc2n(c(=O)n1)CCc1cc(OC)c(OC)cc1-2 | 53 | – | – | – | – | – | 67 | – | · | ·
CCOC(=O)c1c(C)[nH]c(C(=O)COC(=O)COc2ccccc2C=O)c1C | 13.8 | – | – | – | – | – | – | – | · | ·
CCN(Cc1cn(Cc2ccc(C)cc2)nn1)S(=O)(=O)c1ccccc1Br | · | · | – | · | · | – | · | · | · | ·
CC(=O)c1ccc(N2CCN(C(=S)Nc3ccc(Oc4ccccc4)cc3)CC2)cc1 | 82 | – | 69 | – | – | – | 97 | – | – | 56
COc1ccc(C(=O)NC2CCCc3c2cnn3-c2ccccc2F)cc1OC (stereo unspecified) | 68 | – | 50 | – | – | – | 42 | – | – | 49
Cc1cc(C(=O)COC(=O)c2ccc3c(c2)NC(=O)CS3)c(C)n1CC1CCCO1 (stereo unspecified) | 23 | – | – | – | – | – | 18 | – | · | ·
